# Test results as given in PubChem BioAssay (NCI).
# The panel holds about 83,000 compounds, 20% with a hit somewhere; the sample as a whole holds those more often.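 Plates (96-well) were seeded with cells, treated with compound at one concentration, and incubated for 48 hours before percent growth was determined.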 Values without a mark were called inactive. Rule for the calls: active = growth percent below 10; inactive = the rest.
# Tested on: HS 578T breast
# Test: NCI-60 one-dose screen, 48 h (100 = growth as untreated, 0 = no growth, -100 = all killed)
# Details: 10 µM unless noted
row,Compound,growth [%]
1,COc1ccc(-c2n[nH]nc2-c2cc3ccccc3s2)cc1O,18.3
2,Cn1cc(-c2csc(-c3c[nH]c4ccc(F)cc34)n2)c2cccnc21,76.1
3,COc1cc(/C=N/Nc2ncnc3c2c(C)nn3-c2ccc(F)cc2)ccc1O,99.1
4,Nc1ccccc1NC(=O)c1ccc(CN2CCC/C(=C\c3ccccn3)C2=O)cc1,36.2
5,Cc1ccccc1-c1nc(C(Cl)Cl)nc2cc(-c3ccccc3)nn12,70
6,N#CC1=C(N)Oc2ccc3ccccc3c2C1c1ccccc1 (stereo not drawn),23.8
7,Cc1csc(-c2ccc3c(c2)COC3(CCCN(C)C)c2ccc(F)cc2)c1 (stereo not drawn),47.7
8,O=C(O)c1cccc2c1Cc1cc([N+](=O)[O-])ccc1-2,95
9,COc1ccc(C2C(C#N)=C(N)Oc3c2sc2c(F)cccc32)cc1 (stereo not drawn),42.4
10,CCCCCCCCNc1cccc2c1C(=O)c1ccccc1C2=O,95.7
11,CC1(C)CC[C@]2(CO)CC[C@]3(C)C(=CC[C@@H]4[C@@]5(C)CC[C@H](NCO)C(C)(C)[C@@H]5CC[C@]43C)[C@@H]2C1,11.4
12,CNC(=O)c1cc(Oc2ccc3nc(NC(=O)Nc4ccc(Cl)cc4)sc3c2)ccn1,30.1
13,O=C(c1ccccc1)C(CN1CCOCC1)c1ccccc1 (stereo not drawn),59.8
14,NCCn1cc(-c2nc(-c3c[nH]c4ncccc34)cs2)c2ccccc21,84.4
15,CC1(n2nnnc2N2CCCN(c3ncccc3N)CC2)CCC1,97.5
16,C=CC(=O)N[C@H](Cc1ccc(-c2cc(Cl)cc(Cl)c2)cc1)[C@H](O)[C@@H](O)C(=O)O,95.5
17,N#CC1=C(N)Oc2c(sc3c(F)cccc23)C1c1ccc(Cl)cc1 (stereo not drawn),40.6

row,Compound,growth [%]
1,COc1ccccc1CNc1nc(N)nc2[nH]c3ccc(O)cc3c12,59.2
2,CCC(c1ccc(OC)cc1)C(CC)c1ccc(O)c(CN2CCCCC2)c1 (stereo not drawn),79
3,C/C(=N\Nc1cc(C)c2cc(C)ccc2n1)c1ccccn1,45.9
4,Cn1cc(-c2csc(-c3c[nH]c4ccccc34)n2)c2cccnc21,60.5
5,Oc1ccc(Nc2ccccc2)cc1,105
6,C(=C\c1c[nH]c2ccccc12)/c1ccc2ccccc2n1,107
7,COc1ccc(-c2nc3ccccn3c2-c2nc3ccc(Cl)cc3[nH]2)cc1,93.6
8,Cc1ccsc1-c1ccc2c(c1)COC2(CCCN(C)C)c1ccc(F)cc1 (stereo not drawn),49
9,NS(=O)(=O)c1ccc(CCNC(=O)/C=C/c2ccc(Cl)cc2)cc1,98.2
10,Cc1ccc(N(CC(=O)Nc2ccc(S(=O)(=O)N3CCC(N4CCCC4)CC3)cc2)S(=O)(=O)c2ccc(Cl)cc2)cc1,66
11,CC1(C)NCCC[C@]2(C)[C@H]3CC[C@@H]4[C@H]5[C@H](C(=O)/C=C/c6ccccn6)CC[C@]5(CO)CC[C@@]4(C)[C@]3(C)CC[C@@H]12,70.8
12,Fc1ccc2nc(-c3cc(-c4ccc5c(c4)OCO5)n[nH]3)[nH]c2c1,78.2
13,O=C(NC(Cc1cn(Cc2ccccc2)cn1)C(=O)O)OCC1c2ccccc2-c2ccccc21 (stereo not drawn),98
14,Cc1cc(Cl)nc(N(CCCNc2ccnc3cc(Cl)ccc23)Cc2ccco2)n1,58.8
15,O=C1CNCCN1,100
16,NC1=NN=C2N(N)C(=O)c3cnn(-c4ccccc4)c3N2c2nc(-c3ccccc3)cc(-c3ccccc3)c21,101
